Screens (PubChem)
An excerpt weighted towards active compounds, which were near 11% of everything screened.
HPGD block – qHTS Assay for Inhibitors of HPGD (15-Hydroxyprostaglandin Dehydrogenase) | 15-hydroxyprostaglandin dehydrogenase [NAD(+)] (Homo sapiens), P15428 | purified HPGD, NADH fluorescence kinetic, PGE2 substrate | Potency, µM, inactives show top-dose activity change, negative = inhibition, usual class: inhibitors | 150,000 compounds, 4.3% hits; note: potency is the fitted concentration of half-maximal effect
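20 nM HPGD preincubated 15 min at room temperature with compound in 50 mM Tris-HCl pH 8, 0.01% Tween 20. Started with 1 mM NAD+ and 30 uM prostaglandin E2; NADH fluorescence (360/450 nm) read 5 times over 30-s intervals, last minus first.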
ALDH1A1 inh – qHTS Assay for Inhibitors of Aldehyde Dehydrogenase 1 (ALDH1A1). 220,000 compounds, 7.3% hits. AID 1030, 2008. Potency, µM (doses to about 75.3 µM), for inactives: top-dose activity, negative = inhibition, most hits filed as inhibitors. Aldehyde dehydrogenase 1A1 (Homo sapiens), P00352. Purified ALDH1A1, NADH fluorescence, propionaldehyde substrate;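 note: potency is the fitted concentration of half-maximal effect; plate controls were no enzyme wells and a reference inhibitor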
Target sequence (P00352 whole entry, looked up): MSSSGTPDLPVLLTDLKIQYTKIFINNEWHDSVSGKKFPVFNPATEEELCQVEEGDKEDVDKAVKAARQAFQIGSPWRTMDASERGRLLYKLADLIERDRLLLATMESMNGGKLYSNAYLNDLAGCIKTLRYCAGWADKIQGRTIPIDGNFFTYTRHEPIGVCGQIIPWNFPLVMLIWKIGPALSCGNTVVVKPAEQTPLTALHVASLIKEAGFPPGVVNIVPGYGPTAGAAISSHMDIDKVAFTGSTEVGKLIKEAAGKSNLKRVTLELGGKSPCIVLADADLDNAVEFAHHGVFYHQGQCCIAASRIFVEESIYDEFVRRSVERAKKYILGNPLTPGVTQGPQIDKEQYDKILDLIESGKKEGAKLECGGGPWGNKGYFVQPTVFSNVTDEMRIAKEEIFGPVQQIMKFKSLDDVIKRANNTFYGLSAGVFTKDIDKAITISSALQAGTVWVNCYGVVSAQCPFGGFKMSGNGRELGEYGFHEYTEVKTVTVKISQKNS
PNC inhibitor – High Content Assay for Compounds that inhibit the Assembly of the Perinucleolar Compartment | PC3M PTB-GFP, PNC prevalence imaging, 16 h; active compounds read low | activity change (PNC), negative = inhibition, % at 10 µM | 140,000 compounds, 3.1% hits | AID 2417, 2010;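 active = readout at or below -70, meaning at least 70% loss of cells showing the perinucleolar compartment, a nuclear body marking cancer cells; inconclusive = readout between -30 and a set limit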;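 note: plate controls were DMSO wells for no effect and camptothecin positive control wells for full effect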
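PC3M cells stably expressing PTB-GFP, 750–1000 cells/well, treated 16 h at 37 °C with compound (23 nl of library stock), in duplicate. After paraformaldehyde fixation and Hoechst stain, imaged at 20x; PNC prevalence scored by image analysis.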
Active calls of the source: *; u = inconclusive; x = no result given; [ ] = dose if it differs, or a comment. Unless noted, calls come from the whole dose curve; as a rule, active = well fitted inhibition curve with a large enough effect (not every such curve was filed as active); inconclusive = small, poorly fitted or top-dose-only effect, or another doubt; inactive = no such curve, though single readings can be large or run the other way. Unless noted, % is set by controls: 0 for no effect and ±100 for the full control effect.

SMILES	HPGD block	ALDH1A1 inh	PNC inhibitor
O=C(COC(=O)c1cccnc1Cl)Nc1cc(S(=O)(=O)N2CCCCC2)ccc1Cl	x	3%	x
CC(=O)N1CCN(c2ccc([N+](=O)[O-])cc2)CC1	x	1%	x
CCSc1nnc(NC(=O)c2ccc3ccccc3n2)s1	-24%	u	8
CN(C)C(CNC(=O)CCCc1c[nH]c2ccccc12)c1ccco1 (centres undefined)	-8%	8%	10
O=C(c1ccncc1)N(c1ccc2oc3c(c2c1)CCCC3)S(=O)(=O)c1ccc(F)cc1	-15%	-4%	u
CCSc1ccccc1C(=O)Nc1cccc(OC)c1	u	-14%	32
CCc1cc2c(NCC3CCCO3)nc(C)nc2s1 (centres undefined)	-9%	-5%	-22
Cc1cc2c(=O)oc(-c3ccc(Br)cc3)nc2s1	x	-12%	x
COc1ccc(C2C=C(C34CC5CC(CC(C5)C3)C4)NC(=S)N2)cc1 (centres undefined)	0%	4µM*	0
CCN(CC)S(=O)(=O)c1ccc2oc(C(=O)N3CCOCC3)c(C)c2c1	u	6%	u
O=S(=O)(c1ccc(F)cc1)c1nc(-c2ccco2)oc1Nc1ccccc1	-13%	u	u
CS(=O)(=O)N1CCC[C@@]2(CCN(C(=O)Nc3cccc(C#N)c3)C2)C1	-10%	7%	x
CCOc1cc(CNc2ccc3c(c2)CCC3)ccc1OC	-14%	20µM*	14
Cc1ccc(S(=O)(=O)C2(C(=O)NCc3ccc4c(c3)OCO4)CC2)cc1	-6%	-9%	-15
CCOC(=O)Nc1cccc(Nc2ccccc2)c1	-18%	-6%	u
O=C(Cc1cccs1)N1CCCC(c2nc3c(nnn3Cc3ccccc3Cl)c(=O)[nH]2)C1 (centres undefined)	u	u	14
O=C(CSc1nc2ccccc2c2nc3ccccc3n12)NCc1ccco1	u	u	-83*
O=C1C2C3CCC(C3NCc3ccccc3)C2C(=O)N1Cc1ccccc1 (centres undefined)	-14%	u	-22
O=C(NCc1ccc2c(c1)OCO2)C1CCN(S(=O)(=O)c2cccs2)CC1	-11%	0.32µM*	7
Cc1ccc(S(=O)(=O)Cc2ccc(C(=O)NCc3ccc4c(c3)OCO4)o2)cc1	-13%	10µM*	-107*
c1ccc(Oc2ccc(-n3cnnn3)cc2)cc1	-6%	-1%	14
O=C(c1cnccn1)N1CCC[C@@]2(CCN(c3ccncc3)C2)C1	-6%	5%	x
CC(=O)c1ccc(S(=O)(=O)N2CCC(NC(=O)Nc3cccc(F)c3)CC2)cc1	x	-5%	x
CCOC(=O)c1ccc(NC(=O)CC2NCCNC2=O)cc1 (centres undefined)	-5%	-5%	10
COc1ccc(C2NC(=O)N(C)C3=C2C(=O)CC(C)(C)C3)cc1OC (centres undefined)	0%	4%	1
SMILES	HPGD block	ALDH1A1 inh	PNC inhibitor
N/C(=N\c1nc2c(c(=O)[nH]1)CCC2)Nc1ccccc1	-14%	8%	17
CC(C)(CNC(=S)NCCc1ccccc1)CNC(=S)NCCc1ccccc1	-3%	u	4
COc1ccccc1Oc1nnnn1-c1ccc(C(N)=O)cc1	-8%	13µM*	0
C=CCNC(=O)NS(=O)(=O)c1ccc(C)cc1	-10%	1%	0
COc1ccc(/C=C(\C#N)C(=O)N2CCOCC2)cc1Br	16µM*	u	34
CCOc1ccc(CC(=O)C2=C(N3CCOCC3)CC(C)(C)CC2=O)cc1OCC	x	40µM*	x
C=CCC1(O)C(=O)N2C(=C1C(=O)N1CCOCC1)c1ccccc1CC2(C)C (centres undefined)	-5%	6%	19
CC/C=C\C/C=C\C/C=C\C/C=C\C/C=C\C/C=C\CCC(=O)O	-7%	22µM*	x
CC(C)(C)c1nc(NCCN2CCOCC2)c2nnn(Cc3ccccc3Cl)c2n1	-19%	u	-16
O=[N+]([O-])c1ccccc1S(=O)(=O)NCCc1ccncc1	x	18µM*	x
COC(=O)c1cccc(Cn2c(Cl)c(/C=N/Nc3ccccc3C)sc2=O)c1	u	22µM*	17
O=C(Nc1ccc(-c2nnc3n2CCCCC3)cc1)c1cc2ccccc2o1	2.2µM*	-1%	-7
C=CCON1C(=O)c2ccccc2C1=O	-21%	u	-111*
CC(C)(C)c1csc(NNC(=O)c2ccc(Br)cc2)n1	x	-11%	x
Cn1c(=O)n(C)c2cc(/C=N/NC(=O)c3ccc(Cl)cc3Cl)ccc21	u	u	64
O=C(Nc1sc2c(c1C(=O)O)CCC2)c1ccc(F)cc1	x	-7%	x
CCOc1ccccc1-n1c(SCC(N)=O)nnc1-c1ccccc1	-1%	5%	-13
FC(F)(F)COc1ccc(-c2nnc(SCc3ccccc3)o2)cn1	x	4%	x
COc1cc(SC)ccc1C(=O)NCc1ccccc1	25µM*	u	-17
